Laboratory results published in ChEMBL document CHEMBL3433997, “St. Jude Leishmania screening dataset” (2016).

Columns and labels:
Format in all cases: functional
[1] = biological target: Solute carrier family 2, facilitated glucose transporter member 1 (Homo sapiens) (UniProt P11166); experiment: ST_JUDE_LEISH: Cytotoxicity at 2uM final concentration against transgenic Leishmania Mexicana promastigotes LmGLUT1 that are glucose transport deficient and complemented with the human glucose transporter GLUT1. Activity is measured by DNA content using SYBR green in vitro
[2] = biological target: Hexose transporter 1 (Plasmodium falciparum) (UniProt O97467); experiment: ST_JUDE_LEISH: Cytotoxicity at 2uM final concentration against transgenic Leishmania Mexicana promastigotes LmPfHT that are glucose transport deficient and complemented with the Plasmodium falciparum hexose transporter. Activity is measured by DNA content using SYBR green in vitro
[3] = biological target: Glucose transporter (Leishmania mexicana) (UniProt O61059); experiment: ST_JUDE_LEISH: Cytotoxicity at 2uM final concentration against transgenic Leishmania Mexicana promastigotes LmGT2 that are glucose transport deficient and complemented with the L. Mexicana glucose transporter 2. Activity is measured by DNA content using SYBR green in vitro

Solute carrier family 2, facilitated glucose transporter member 1 (Homo sapiens), sequence (P11166 whole entry): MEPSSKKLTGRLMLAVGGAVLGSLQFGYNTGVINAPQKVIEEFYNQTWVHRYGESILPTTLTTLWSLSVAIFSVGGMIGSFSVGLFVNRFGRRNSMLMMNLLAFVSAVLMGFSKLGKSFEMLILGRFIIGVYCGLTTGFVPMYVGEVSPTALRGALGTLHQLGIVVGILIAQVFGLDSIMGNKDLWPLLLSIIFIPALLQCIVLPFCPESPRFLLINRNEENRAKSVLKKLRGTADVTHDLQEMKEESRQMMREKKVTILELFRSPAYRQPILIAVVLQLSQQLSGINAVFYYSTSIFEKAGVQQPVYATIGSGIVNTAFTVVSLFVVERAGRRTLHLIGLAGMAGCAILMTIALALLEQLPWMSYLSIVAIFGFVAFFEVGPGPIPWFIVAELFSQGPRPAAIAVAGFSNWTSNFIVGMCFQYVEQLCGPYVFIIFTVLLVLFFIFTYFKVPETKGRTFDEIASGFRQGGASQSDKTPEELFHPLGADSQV

Compound | inhibition [1] [%] | inhibition [2] [%] | inhibition [3] [%]
COCCN1CCN(Cc2ccc(-c3ccc(-c4nc5cccc(C)c5[nH]4)s3)cc2)CC1 | 8.84 | 6.85 | 4.87
OCCOCCNCc1cccc(C#Cc2cc3ncnc(Nc4ccc(OCc5cccc(F)c5)c(Cl)c4)c3s2)n1 | -0.5 | 1.33 | 1.82
Cc1nnnn1-c1ccc(C(=O)N2CCC3(CC2)CN(Cc2ccc(Cl)c(Cl)c2)C(=O)O3)cc1 | 8.95 | 8.51 | 6.87
NS(=O)(=O)c1cccc(-c2ccc3nccc(-c4cccc(S(N)(=O)=O)c4)c3c2)c1 | 2.86 | 0.59 | -1.04
O=C(/C=C/c1ccc(Cl)c(Cl)c1)NCCCCCCN1CCN(C(=O)Nc2ccc(Cl)c(Cl)c2)CC1 | 2.42 | 2.46 | 4.14
Cc1nn(-c2ccccc2)nc1C(=O)NC1CCN(CCNC(=O)c2ccc(Cl)c(Cl)c2)CC1 | 0.92 | 2.53 | 1.85
COc1ccccc1N1CCN(C(C(=O)NCc2ccc(C)cc2)c2ccc(C)cc2)CC1 (stereo unspecified) | -0.68 | -0.64 | -2.75
CCOCc1cn(CC(=O)c2ccc(-c3ccccc3)cc2)c(C)nc1=N | -1.07 | -0.82 | -0.84
COc1ccccc1/C=C/C(=O)N(C)C1CCN(CCCCCNC(=O)/C=C/c2ccc(Cl)c(Cl)c2)C1 (stereo unspecified) | 1.67 | 1.04 | 0.34
COc1cccc(CNC(=O)c2cccc(-c3ccc(CN4CCC(N5CCCC5)CC4)cc3)n2)c1 | 7.47 | 5.46 | 8.7
CS(=O)(=O)c1ccc(CNCc2ccc(-c3ccc(-c4nc5cc(F)ccc5[nH]4)s3)cc2)cc1 | 11.6 | 10.9 | 8.75
CC1N=C(N)N=C(N)N1OCc1cccc2ccccc12 (stereo unspecified) | 1.93 | 0.04 | 1.84
